Source: the supplement of paper PMC10338343
± gives the standard deviation.

These sequences were tested on EfPiwi piRISC loaded with L1MC piRNA (26 nt) (assay: pre-steady-state target cleavage rate (min^-1); auxiliary factor: 500 nM Ephydatia muelleri Gtsf1; guide: L1MC piRNA 5'p-UAACUAAAUACUAUGCAAGCUGUAGG; MIWI and MILI are mouse PIWI proteins and EfPiwi is from a freshwater sponge; tags in brackets are library labels; higher = faster piRNA-guided slicing of the target).
In short: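 The pre-steady-state cleavage rate came from a burst-and-steady-state fit to pooled data from three Cleave-'n-Seq trials, in which uncleaved targets were sequenced and normalised to depth and to weakly complementary targets. Each reaction held 0.1 nM transcribed, DNA-blocked target RNA library and 1 nM active affinity-purified piRISC carrying one synthetic guide, with or without 500 nM GTSF1 partner protein, in HEPES–potassium acetate buffer at 33 °C for 0–8 or 0–960 min. k3 was capped at 0.0001 min^-1.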

Row | Sequence | pre-steady-state target cleavage rate
1 | UCCUGGAUCAGAUUGCAUAGUAUUUAGUUA | 0.0613 ± 0.011
2 | UCCUGCUACAGCUUGCAUAGUUAUUAGUUA | 0.00354 ± 0.0022
3 | UCCUGGAUGUCCUUCGCAUAGUAUUUAGUUA | 0.01 ± 0.0052
4 | UCCUGGAUGUGCUUGCAUAGUCUUUAGUUA | 0.00922 ± 0.0036
5 | UCCUGGAUGAGCUGUGCAUAGUAUUUAGUUA | 0.0255 ± 0.0063
6 | UCCUGGAACAGCCUGCAUAGUAUUUAGUUA | 0.0144 ± 0.0045
7 | UCCUCCAACAGCUUGCAUUGUAUUUAGUUA | 0.0205 ± 0.0058
8 | UCCUGCUACAGGUUGGAUAGUAUUUAGUUA | 0.00793 ± 0.0027
9 | UCCUGCUACAGCUUCGAUAGUAUUUAGUUA | 0.00756 ± 0.0026
10 | UCCUGGUACAGCUUGCUUAGUAAUUAGUUA | 0.00675 ± 0.0033
11 | UCCUGCUACAGCUUGCAUAGUAUCUAGUUA | 0.00723 ± 0.0019
12 | UCCUCGUACAGCUUGCAUAGUUUUUAGUUA | 0.0267 ± 0.0072
13 | UCCUCCUACAGCUUGGUAAGUAUUUAGUUA | 0.00379 ± 0.0034
14 | UCCUGCUACAGCUUGUCAUAGUAUUUAGUUA | 0.0131 ± 0.0037
15 | UCCUGGAUGUCCUUGCAUAGUAUUUUAGUUA | 0.00287 ± 0.0028
16 | UCCUGGUACAGCUUGCAUAGUUUUUAGUAA | 0.00728 ± 0.0027
17 | UCCUCACUACAGCUUGCAUAGUAUUUAGUUA | 0.0191 ± 0.0067
